From PubChem BioAssay AID488969 (Vanderbilt High Throughput Screening Facility, 2010)
In all, about 110,000 compounds were measured (“z-score”: median about -0.1, highest 2% from about 2 on). The full list was thinned out, with the highest values kept by preference. Activity calls are given as the source filed them.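 How the source made its calls: active means z-score in the third read window above 3 or below -3; inactive means the rest.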

target: Metabotropic glutamate receptor 8 (Rattus norvegicus) (UniProt P70579); test: rat mGluR8 modulators via GIRK flux, primary screen, cell-based, thallium flux, HTS (AID 488969); details: HEK293 rat mGluR8, GIRK (G protein-gated inwardly rectifying potassium channel) thallium flux, FluoZin2; at 10 µM; stronger effect = higher value; submaximal glutamate (EC20) added with thallium
Sequence (P70579 whole entry, looked up): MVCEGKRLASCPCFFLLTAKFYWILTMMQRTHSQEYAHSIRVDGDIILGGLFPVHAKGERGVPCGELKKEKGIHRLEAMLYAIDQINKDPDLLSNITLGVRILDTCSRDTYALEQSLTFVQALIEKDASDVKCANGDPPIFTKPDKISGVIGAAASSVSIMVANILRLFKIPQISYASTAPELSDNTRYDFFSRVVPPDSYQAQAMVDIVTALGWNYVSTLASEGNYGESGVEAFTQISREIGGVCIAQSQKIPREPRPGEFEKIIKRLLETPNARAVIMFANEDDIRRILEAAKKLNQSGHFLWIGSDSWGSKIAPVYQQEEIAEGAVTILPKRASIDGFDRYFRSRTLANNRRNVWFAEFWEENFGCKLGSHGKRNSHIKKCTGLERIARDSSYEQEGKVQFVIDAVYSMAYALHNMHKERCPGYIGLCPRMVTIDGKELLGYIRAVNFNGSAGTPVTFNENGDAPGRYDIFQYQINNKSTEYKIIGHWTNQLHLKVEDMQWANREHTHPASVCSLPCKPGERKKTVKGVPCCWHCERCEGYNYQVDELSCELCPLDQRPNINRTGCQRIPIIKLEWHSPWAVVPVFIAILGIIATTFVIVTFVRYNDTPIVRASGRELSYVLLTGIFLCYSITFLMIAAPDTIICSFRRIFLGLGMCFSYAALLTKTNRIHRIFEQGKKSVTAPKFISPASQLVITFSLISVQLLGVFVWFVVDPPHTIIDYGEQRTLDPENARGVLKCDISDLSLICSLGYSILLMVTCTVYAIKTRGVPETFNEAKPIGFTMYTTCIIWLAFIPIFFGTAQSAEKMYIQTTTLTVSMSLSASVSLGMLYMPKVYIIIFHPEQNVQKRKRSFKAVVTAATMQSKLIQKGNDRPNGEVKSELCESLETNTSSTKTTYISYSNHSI

Compound	z-score
Cc1ccc(C)c(NC(=S)NNC(=O)c2sccc2C)c1	1.53
O=C(Cn1c(=O)oc2ccccc21)Nc1nnc(N2CCCCCC2)s1	-0.181
O=C(CSCCO)Nc1cccc(C(F)(F)F)c1	0.657
COc1ccc(Cc2c(N)nc(N)nc2N)cc1	-0.264
OC(CNC1CCCC1)COc1c(F)cc(Br)cc1F (centres undefined)	0.142
O=C(NCc1cn(-c2ccccc2)nc1-c1ccccc1)c1ccc([N+](=O)[O-])cc1	-0.0499
COc1ccc(OCC(=O)NNC(=O)C(=O)Nc2ccc(C)cc2)cc1	2.73
CCCS(=O)(=O)N1CCCC(c2nc(-c3ccc(OC)cc3)no2)C1 (centres undefined)	0.0798
COCCN1C(=O)C(=O)/C(=C(/O)c2ccc(S(=O)(=O)N3CCOCC3)cc2)C1c1ccc(C(C)C)cc1 (centres undefined)	0.0253
CCCCn1c(=N)n(CC(=O)c2ccco2)c2ccccc21	-0.268
O=C(N/N=C/C1CCCCC1)c1cc(Cl)ccc1O	0.618
CN1CCN(/C(=N\S(=O)(=O)c2ccc(F)cc2)c2ccccc2)CC1	-0.0184
COc1ccc(S(=O)(=O)N(C(C)=O)c2ccc(OC(C)=O)c3ccccc23)cc1[N+](=O)[O-]	-0.812
COc1cccc(C(=O)CN2CCN(S(=O)(=O)c3ccc(Br)cc3)CC2)c1	-0.472
O=C(NC1(C(F)(F)F)NC(=O)N(Cc2cccnc2)C1=O)c1ccccc1 (centres undefined)	1.13
O=C(CCn1c(=O)sc2ccccc21)Nc1ccon1	-0.246
Clc1ccc(Cn2ncc3c(N4CCCCC4)ncnc32)cc1	-0.535
COc1ccc(CCNC(=O)COc2ccc(S(=O)(=O)NCC(C)C)cc2Cl)cc1OC	-0.464
CCCCNC(=S)N=Nc1c(O)n(Cc2ccccc2)c2ccccc12	3.24 (active)
O=C1C(=O)N(CCO)C(c2ccccc2)/C1=C(\O)c1ccccc1 (centres undefined)	-0.284
COc1ccccc1CNCc1cccs1	0.411
CCCCN(CCCC)CCn1cnc2c([nH]c3ccc(OC)cc32)c1=O	0.258
CC(OC(=O)c1cc2sccc2n1C)C(=O)NCc1ccc2c(c1)OCO2 (centres undefined)	-0.018
O=S(=O)(NCCOc1cccc2cccnc12)c1ccc(F)cc1	-0.153
COc1ccc(CCN2C(=O)C(Oc3ccccc3C)C2c2ccc3c(c2)OCO3)cc1 (centres undefined)	-0.223
O=C(C(=O)N1CCCc2ccccc21)N1CCCc2ccccc21	0.0396

Compound	z-score
COc1ccc(-c2nnc(SCC(=O)Nc3ccc4c(c3)OCCO4)n2N)cc1OC	-0.393
CCOc1cc(/C=C2/NC(=O)N(CC(=O)Nc3cccc(C)c3)C2=O)ccc1O	-0.784
Cc1nc2ccc(S(=O)(=O)NCC(=O)N3CCCCC3)cc2s1	-0.09
Cc1ccc(C)c(OCC(O)CN2CCC(CN3C(=O)c4cccc5cccc(c45)C3=O)CC2)c1 (centres undefined)	-0.000796
CCc1ccc(C(C)NC(=O)/C=C/c2ccc(Br)cc2)cc1 (centres undefined)	-0.0914
CCOC(=O)N1CCN(CC(O)COCc2ccc(OC)c(OC)c2)CC1 (centres undefined)	0.0416
CN(C)S(=O)(=O)c1cccc(NC(=S)NN=C(Cc2ccccc2)Cc2ccccc2)c1	0.673
CC1CN=C2C(C(=O)Nc3ccccc3)=C(O)CC(c3ccccc3)N21 (centres undefined)	2.31
CCCCNC(=S)NC(=O)c1ccc(Cl)cc1Cl	3.01 (active)
O=C(CSCC(=O)N1CCOCC1)Nc1nc(-c2ccc3c(c2)OCO3)cs1	2
CCOC(=O)c1ccc(NC(=O)Nc2ccc(OC)c(OC)c2)cc1	6.79 (active)
C=CCOc1cccc(C2/C(=C(/O)c3ccc(C)cc3)C(=O)C(=O)N2CCN2CCOCC2)c1 (centres undefined)	3.31 (active)
Cc1sc2ncnc(SCC(=O)NC(=O)NCc3ccco3)c2c1C	2.66
CCOC(=O)Cc1cc(-c2ccc(O)cc2)nc2ccc3ccccc3c12	0.0725
COc1cc(OC)cc(C(=O)Nc2nc(-c3ccccc3)c(-c3ccccc3)o2)c1	3.64 (active)
O=C(NNC(=O)c1cccnc1SCc1cccc([N+](=O)[O-])c1)c1ccccn1	3.29 (active)
O=C(NC1(C(F)(F)F)NC(=O)N(Cc2cccnc2)C1=O)c1ccncc1 (centres undefined)	2.13
CCNC(=S)NNC(=O)c1ccc(OC(F)F)cc1	-0.194
CCN1C(c2ccccc2)=C(c2ccccc2)S/C1=C/C=C1\SC(=S)N(C)C1=O	-0.0724
COc1ccc(Cn2c(C)c(C)c(C#N)c2NC(=O)Nc2cccc(Cl)c2)cc1	-0.0483
COc1cccc(-c2nnc(NC(=O)C3CCCCC3)o2)c1	-0.375
Cn1nnc2cc(NC(=O)N3CCN(c4ccccn4)CC3)ccc21	0.387
CCCCc1ccc(NC(=S)Nc2ccc(Nc3ccc(OC)cc3)cc2)cc1	-0.0123
COc1cc(OC)c(OC)cc1NC(=O)CC1COc2ccccc2O1 (centres undefined)	-0.0814
CCOc1ccc2nc(/N=C/c3nc(-c4ccc(Br)cc4)oc3O)sc2c1	0.754
Cc1ccnc2nc(C(=O)Nc3ccc(N4CCOCC4)cc3)nn12	0.0976

Compound	z-score
COc1ccc(Nc2ncnc3c2cnn3Cc2ccccc2)cc1	-1.73
CCCCC(=O)Nc1ccc(C(=O)NNC(=S)NC(=O)c2cccs2)cc1	0.439
O=C(OCCN1C(=O)c2cccc3c(N4CCOCC4)ccc(c23)C1=O)c1cccc(Cl)c1	2.81
NS(=O)(=O)c1ccc2nc(NC(=O)C3CCCO3)sc2c1 (centres undefined)	2.74
CN1CCN(C2=CC(=O)OC23CCCCC3)CC1	0.371
CCCn1c(=O)[nH]c2ccccc21	-0.219
O=C(c1ccccc1)n1nc(-c2ccccc2)nc1NCc1ccco1	0.149
NS(=O)(=O)c1ccc(N2N=C(c3ccccc3)CC2c2cccc(F)c2)cc1 (centres undefined)	0.17
Cc1cccc(NC(=S)NC(C)CCc2ccccc2)c1 (centres undefined)	0.2
Cc1ccc2[nH]c(=O)c(CN(CCO)C(=O)N(C)C)cc2c1	-0.0536
CC(=O)Nc1nnc(C)s1	3.66 (active)
Cc1cccc(NC(=S)c2nc3ccccc3s2)c1	0.84
CN1C2C=C3C(C#N)=C(N)C(C#N)(C#N)[C@H](c4c(F)cccc4F)[C@H]3C1CC2 (some centres undefined)	-0.484
O=C(CC1NCCNC1=O)OCCCc1ccccc1 (centres undefined)	1.22
O=C(Nn1cnnc1)c1cc2cc(Br)ccc2oc1=O	4.37 (active)
NC(=O)NC(=O)CSc1nc(C2CCCCC2)n(-c2ccccc2)n1	-0.264
O=C(N/N=C/c1ccc[nH]1)c1ccccc1[N+](=O)[O-]	-0.104
O=C(Cn1nnc(-c2ccccc2NC(=O)c2ccccc2)n1)Nc1ccc2c(c1)OCCO2	0.418
COc1ccc(C2/C(=C(/O)c3ccccc3)C(=O)C(=O)N2CO)cc1 (centres undefined)	0.305
CCOC(=O)C(CC)(CC)/C(C)=N/NC(=O)CC#N	0.316
COc1ccc(/C=C2\SC(=O)N=C2N)cc1OC	0.0136
CC1CCCCN1C/C=C/c1ccccc1[N+](=O)[O-] (centres undefined)	-0.203
CCOC(=O)c1nc2cc3n(c(CC(C)C)c-2c1C)CC(C)=C3C	0.604
COc1ccc(OC)c(CCNC(=O)CN2C(=O)CC(C)(C)S(=O)(=O)c3ccccc32)c1	0.0628
Cc1cccc(NC(=O)C2CCCN2S(=O)(=O)c2cccc3cccnc23)c1 (centres undefined)	0.22
CN1CCN(CCCNC(=O)c2cn(C3CCCCC3)c(=O)c3c2c2ccccc2n3C)CC1	-0.464

Compound	z-score
CC1=C(C(=O)Nc2cc(C)ccc2C)C(c2cccs2)NC(=S)N1 (centres undefined)	-0.0019
Cc1noc(C)c1C(=O)N1CCN(CCc2ccccc2)CC1	-0.189
Cc1c(CCOC(=O)C2C3CC4CC(C3)CC2C4)sc[n+]1CC(=O)c1ccc(Br)cc1 (centres undefined)	2.48
CCNC(=S)Nc1cc(Cl)ccc1Oc1ccccc1	0.269
NC(=O)/C=C\c1cn(-c2ccccc2)nc1-c1ccc2c(c1)OCCO2	2.14
COc1cccc(CNS(=O)(=O)c2cc(Br)cc3c2N(C(C)=O)C(C)C3)c1 (centres undefined)	0.241
CCN=C1SCC(=O)N1c1ccc(OC)cc1	-0.307
CCOc1cc(CNCCSc2nnnn2C)cc(Br)c1OCc1ccccc1	2.3
CC(C)(C)c1cnnn1-c1ccc(-c2csc(N)n2)cc1	-0.0644
Fc1ccc(NC(=S)N/N=C/c2cccc(Br)c2)c(F)c1	3.61 (active)
Oc1cccc(NC(=S)Nc2cccnc2)c1	-0.756
Cc1ccccc1C(=O)N/N=C/c1ccc([N+](=O)[O-])s1	2.95
CC(C)(C)C(=O)NC(=S)N1CCOCC1	-0.0566
COc1ccccc1NC(=O)c1ccc(N)cc1	0.511
S=C(Nc1ccc(Cl)cc1)c1sc(N2CCCCC2)nc1N1CCOCC1	-0.435
CC1CCCCN1CCCNC(=O)c1ccc2c(=O)n(CCc3ccccc3)c(=O)[nH]c2c1 (centres undefined)	2.93
Cc1nc2c(-c3ccccc3)c(C)nn2c(C)c1CCC(=O)O	0.235
O=C(NCCN1CCOCC1)c1cc(Sc2ccccc2Cl)nc2ccccc12	-1.39
CC(=O)N1CCCc2ccccc21	0.0326
COc1ccc(CNC(=O)CN(C(=O)c2ccc(CN3CCOCC3)o2)C2CCCC2)cc1	-0.1
O=C(CSc1cc(Cl)ccc1Cl)NCC1CCCO1 (centres undefined)	-0.0958
CC(=O)Nc1ccc(Oc2cnccn2)cc1	-0.0949
COC(=O)COc1cccc(NC(=O)c2cccs2)c1	-0.153
CCOc1ccc(C(=O)NCC(=O)OC2CCOC2=O)cc1OCC (centres undefined)	-0.823
CCOc1ccc(NC(=O)NCCCSC2CCCCC2)cc1	0.197
Cn1c(=O)n(C)c2cc(S(=O)(=O)N3CCOCC3)ccc21	-0.185
